Data: paper PMC11062922 (Nature Chemical Biology, 2023)
Like-named read-outs stand apart in the source and are kept apart here.

Test system: PRKAA2
Settings: read-out: apparent Kd, n = 1

Lestaurtinib gave a potency estimated from few doses (compound concentrations:100 nM and 1000 nM (sheet 'Lestaurtinib' of Supplementary Table 1),run:Lestaurtinib_02381_R1,Plate:MR004) of 1400 nM, a potency estimated from few doses (compound concentrations:100 nM and 1000 nM (sheet 'Lestaurtinib' of Supplementary Table 1),run:Lestaurtinib_02381_R2,Plate:MR004) of 954 nM and a potency estimated from few doses (compound concentrations:100 nM and 1000 nM (sheet 'Lestaurtinib' of Supplementary Table 1),run:Lestaurtinib_02381_R3,Plate:MR004) of 761 nM. It also gave a potency estimated from few doses (compound concentrations:100 nM and 1000 nM (sheet 'Lestaurtinib' of Supplementary Table 1),run:Lestaurtinib_02407_R1,Plate:MR005) of 755 nM, a potency estimated from few doses (compound concentrations:100 nM and 1000 nM (sheet 'Lestaurtinib' of Supplementary Table 1),run:Lestaurtinib_02407_R3,Plate:MR005) of 722 nM and a potency estimated from few doses (compound concentrations:100 nM and 1000 nM (sheet 'Lestaurtinib' of Supplementary Table 1),run:Lestaurtinib_02422_R3,Plate:MR006) of 74.8 nM. The potency estimated from few doses (compound concentrations:100 nM and 1000 nM (sheet 'Lestaurtinib' of Supplementary Table 1),run:Lestaurtinib_02437_R2,Plate:MR007) was 616 nM, the potency estimated from few doses (compound concentrations:100 nM and 1000 nM (sheet 'Lestaurtinib' of Supplementary Table 1),run:Lestaurtinib_02437_R3,Plate:MR007) was 56.5 nM and the potency estimated from few doses (compound concentrations:100 nM and 1000 nM (sheet 'Lestaurtinib' of Supplementary Table 1),run:Lestaurtinib_02438_R1,Plate:MR008) was 857 nM. It also gave a potency estimated from few doses (compound concentrations:100 nM and 1000 nM (sheet 'Lestaurtinib' of Supplementary Table 1),run:Lestaurtinib_02443_R3,Plate:MR009) of 792 nM, a potency estimated from few doses (compound concentrations:100 nM and 1000 nM (sheet 'Lestaurtinib' of Supplementary Table 1),run:Lestaurtinib_02473_R1,Plate:MR010) of 730 nM and a potency estimated from few doses (compound concentrations:100 nM and 1000 nM (sheet 'Lestaurtinib' of Supplementary Table 1),run:Lestaurtinib_02473_R2,Plate:MR010) of 941 nM. For the same substance, the potency estimated from few doses (compound concentrations:100 nM and 1000 nM (sheet 'Lestaurtinib' of Supplementary Table 1),run:Lestaurtinib_02473_R3,Plate:MR010) was 799 nM, the potency estimated from few doses (compound concentrations:100 nM and 1000 nM (sheet 'Lestaurtinib' of Supplementary Table 1),run:Lestaurtinib_02482_R1,Plate:MR011) was 788 nM and the potency estimated from few doses (compound concentrations:100 nM and 1000 nM (sheet 'Lestaurtinib' of Supplementary Table 1),run:Lestaurtinib_02482_R2,Plate:MR011) was 508 nM. The potency estimated from few doses (compound concentrations:100 nM and 1000 nM (sheet 'Lestaurtinib' of Supplementary Table 1),run:Lestaurtinib_02482_R3,Plate:MR011) was 568 nM, the potency estimated from few doses (compound concentrations:100 nM and 1000 nM (sheet 'Lestaurtinib' of Supplementary Table 1),run:Lestaurtinib_02487_R1,Plate:MR012) was 422 nM and the potency estimated from few doses (compound concentrations:100 nM and 1000 nM (sheet 'Lestaurtinib' of Supplementary Table 1),run:Lestaurtinib_02487_R3,Plate:MR012) was 679 nM. It also gave a potency estimated from few doses (compound concentrations:100 nM and 1000 nM (sheet 'Lestaurtinib' of Supplementary Table 1),run:Lestaurtinib_02496_R1,Plate:MR013) of 702 nM, a potency estimated from few doses (compound concentrations:100 nM and 1000 nM (sheet 'Lestaurtinib' of Supplementary Table 1),run:Lestaurtinib_02496_R2,Plate:MR013) of 598 nM and a potency estimated from few doses (compound concentrations:100 nM and 1000 nM (sheet 'Lestaurtinib' of Supplementary Table 1),run:Lestaurtinib_02496_R3,Plate:MR013) of 785 nM. The potency estimated from few doses (compound concentrations:100 nM and 1000 nM (sheet 'Lestaurtinib' of Supplementary Table 1),run:Lestaurtinib_02572_R1,Plate:MR015) was 617 nM, the potency estimated from few doses (compound concentrations:100 nM and 1000 nM (sheet 'Lestaurtinib' of Supplementary Table 1),run:Lestaurtinib_02572_R2,Plate:MR015) was 1330 nM and the potency estimated from few doses (compound concentrations:100 nM and 1000 nM (sheet 'Lestaurtinib' of Supplementary Table 1),run:Lestaurtinib_02572_R3,Plate:MR015) was 1400 nM. It also gave a potency estimated from few doses (compound concentrations:100 nM and 1000 nM (sheet 'Lestaurtinib' of Supplementary Table 1),run:Lestaurtinib_02577_R2,Plate:MR016) of 1210 nM, a potency estimated from few doses (compound concentrations:100 nM and 1000 nM (sheet 'Lestaurtinib' of Supplementary Table 1),run:Lestaurtinib_02577_R3,Plate:MR016) of 924 nM and a potency estimated from few doses (compound concentrations:100 nM and 1000 nM (sheet 'Lestaurtinib' of Supplementary Table 1),run:Lestaurtinib_02584_R1,Plate:MR017) of 1410 nM. It also gave a potency estimated from few doses (compound concentrations:100 nM and 1000 nM (sheet 'Lestaurtinib' of Supplementary Table 1),run:Lestaurtinib_02584_R3,Plate:MR017) of 1530 nM, a potency estimated from few doses (compound concentrations:100 nM and 1000 nM (sheet 'Lestaurtinib' of Supplementary Table 1),run:Lestaurtinib_02601_R1,Plate:MR018) of 805 nM and a potency estimated from few doses (compound concentrations:100 nM and 1000 nM (sheet 'Lestaurtinib' of Supplementary Table 1),run:Lestaurtinib_02601_R2,Plate:MR018) of 710 nM. The potency estimated from few doses (compound concentrations:100 nM and 1000 nM (sheet 'Lestaurtinib' of Supplementary Table 1),run:Lestaurtinib_02606_R2,Plate:MR019) was 749 nM, the potency estimated from few doses (compound concentrations:100 nM and 1000 nM (sheet 'Lestaurtinib' of Supplementary Table 1),run:Lestaurtinib_02606_R3,Plate:MR019) was 736 nM and the potency estimated from few doses (compound concentrations:100 nM and 1000 nM (sheet 'Lestaurtinib' of Supplementary Table 1),run:Lestaurtinib_02624_R1,Plate:MR020) was 849 nM. The potency estimated from few doses (compound concentrations:100 nM and 1000 nM (sheet 'Lestaurtinib' of Supplementary Table 1),run:Lestaurtinib_02624_R2,Plate:MR020) was 711 nM, the potency estimated from few doses (compound concentrations:100 nM and 1000 nM (sheet 'Lestaurtinib' of Supplementary Table 1),run:Lestaurtinib_02624_R3,Plate:MR020) was 877 nM and the potency estimated from few doses (compound concentrations:100 nM and 1000 nM (sheet 'Lestaurtinib' of Supplementary Table 1),run:Lestaurtinib_02724_R2,Plate:MR021) was 803 nM. For the same substance, the potency estimated from few doses (compound concentrations:100 nM and 1000 nM (sheet 'Lestaurtinib' of Supplementary Table 1),run:Lestaurtinib_02724_R3,Plate:MR021) was 946 nM, the potency estimated from few doses (compound concentrations:100 nM and 1000 nM (sheet 'Lestaurtinib' of Supplementary Table 1),run:Lestaurtinib_02748_R1,Plate:MR024) was 752 nM and the potency estimated from few doses (compound concentrations:100 nM and 1000 nM (sheet 'Lestaurtinib' of Supplementary Table 1),run:Lestaurtinib_02748_R3,Plate:MR024) was 559 nM. For the same substance, the potency estimated from few doses (compound concentrations:100 nM and 1000 nM (sheet 'Lestaurtinib' of Supplementary Table 1),run:Lestaurtinib_02752_R2,Plate:MR025) was 851 nM, the potency estimated from few doses (compound concentrations:100 nM and 1000 nM (sheet 'Lestaurtinib' of Supplementary Table 1),run:Lestaurtinib_02752_R3,Plate:MR025) was 786 nM and the potency estimated from few doses (compound concentrations:100 nM and 1000 nM (sheet 'Lestaurtinib' of Supplementary Table 1),run:Lestaurtinib_02765_R1,Plate:MR026) was 911 nM. It also gave a potency estimated from few doses (compound concentrations:100 nM and 1000 nM (sheet 'Lestaurtinib' of Supplementary Table 1),run:Lestaurtinib_02765_R2,Plate:MR026) of 741 nM, a potency estimated from few doses (compound concentrations:100 nM and 1000 nM (sheet 'Lestaurtinib' of Supplementary Table 1),run:Lestaurtinib_02766_R1,Plate:MR027) of 782 nM and a potency estimated from few doses (compound concentrations:100 nM and 1000 nM (sheet 'Lestaurtinib' of Supplementary Table 1),run:Lestaurtinib_02766_R2,Plate:MR027) of 96.4 nM. It also gave a potency estimated from few doses (compound concentrations:100 nM and 1000 nM (sheet 'Lestaurtinib' of Supplementary Table 1),run:Lestaurtinib_02766_R3,Plate:MR027) of 669 nM and a potency estimated from few doses (compound concentrations:100 nM and 1000 nM (sheet 'Lestaurtinib' of Supplementary Table 1),run:Lestaurtinib_02768_R3,Plate:MR028) of 518 nM.
